Reference: PubChem BioAssay AID463173 (ICCB-Longwood Screening Facility, Harvard Medical School, 2010)
Among all 52,000 compounds or so, about 4,300 (8.3%) were called active. Rule as the data show it: active = survival mostly below about 52% (no sharp cut-off); inactive = mostly above about 56%. Shown is part of a subset that was picked to be rich in actives.

These molecules were tested on DeltatarO mutant (assay: S. aureus survival, RN4220 and DeltatarO strains – OD600, teichoic acid synthesis inhibitors, primary screen (AID 463173)). Conditions: S. aureus RN4220 wild type/DeltatarO growth, OD600, 18 h, stronger effect = lower value, screened at 18.75 µg/mL (by protocol).

SMILES | survival
Cc1c(C(=O)Nc2ccc(Br)cc2F)oc2ccc(S(=O)(=O)N3CCC4(CC3)OCCO4)cc12 | 81% (inactive)
Cc1ccc(Cl)cc1N1CCN(S(=O)(=O)c2ccc3[nH]c4c(c3c2)CCCC4)CC1 | 72% (inactive)
C=C(C)CSc1nc2sc3c(c2c(=O)n1-c1ccccc1)CCC(C)C3 (stereo not drawn) | 84% (inactive)
CCOc1ccc(OCC)c(NC(=O)C2CCCN(S(=O)(=O)c3ccc(C)cc3)C2)c1 (stereo not drawn) | 60% (inactive)
CNc1nc2c(c(=O)[nH]c(=O)n2C)n1Cc1cccc2ccccc12 | 85% (inactive)
COc1ccccc1-c1noc(-c2ccc(N3CCN(c4ccccc4)CC3)c([N+](=O)[O-])c2)n1 | 44% (active)
O=C(CN1C(=O)c2cccc3cccc1c23)Nc1ccccc1Br | 63% (inactive)
Cc1ccc2oc(-c3ccc(C)c(NC(=O)C(C)(C)Oc4ccc(Cl)cc4)c3)nc2c1 | 13% (active)
COc1ccccc1C(=O)Nc1nnc(S(=O)(=O)N2CCN(c3ccc(F)cc3)CC2)s1 | 50% (inactive)
COc1ccc(-c2[nH]c3ccccc3c2SCCNC(=O)c2ccc(S(=O)(=O)N(C)C)cc2)cc1 | 67% (inactive)
COc1ccc(S(=O)(=O)Nc2ccc3oc4c(c3c2)CCCC4)cc1 | 27% (active)
COCCNc1oc(-c2ccc(COc3ccc(OC)cc3)o2)nc1C#N | 79% (inactive)
Cc1cn(C)c(CC(=O)NCc2ccccc2)c1C(=O)O | 85% (inactive)
CC(C)(C)c1ccc(-c2nc(NC(=O)CSc3ncnc4sc5c(c34)CCCC5)ns2)cc1 | 57% (active)
CCOc1ccccc1CNC(=O)c1ccc2c(c1)sc1nc(-c3ccccc3)cn12 | 67% (inactive)
CCn1cc2nc(SCc3cccc(Cl)c3)n(Cc3ccc(C)cc3)c(=O)c2n1 | 44% (inactive)
CCOC(=O)c1cnc2c(Cl)c(Cl)ccc2c1NCCN1CCOCC1 | 42% (active)
COc1ccc(NC(=O)c2cc3c(-c4ccccc4F)nn(C)c3s2)c(OC)c1 | 44% (active)
CC(C)OCCCN1C(=O)c2[nH]nc(-c3ccccc3O)c2C1c1cccc(OCc2ccccc2)c1 (stereo not drawn) | 49% (inactive)
Cc1oc(C(=O)O)cc1CSC(C)C(=O)O (stereo not drawn) | 88% (inactive)
CCCn1cc(S(=O)(=O)c2cccc(Cl)c2)c(=O)c2cc(F)c(N3CCN(CC)CC3)cc21 | 115% (inactive)
COc1cc(OC)c(Nc2ncnc3onc(-c4cccc(Cl)c4)c23)cc1Cl | 73% (inactive)
CCC(Sc1nc2cc(OC)c(OC)cc2c2nc(-c3ccccc3)nn12)C(=O)Nc1cccc(C)c1 (stereo not drawn) | 80% (inactive)
CCCc1cc(=O)[nH]c(Nc2ccc(C(=O)O)cc2)n1 | 62% (inactive)

SMILES | survival
CCc1ccc(NC(=O)c2ccc(F)c(S(=O)(=O)NC3CCCCCC3)c2)cc1 | -2% (active)
Cc1ccc(Cn2nnc3c(=O)[nH]c(C4CCN(S(=O)(=O)/C=C/c5ccccc5)CC4)nc32)cc1 | 89% (inactive)
CC(=O)Nc1c(C)nn(-c2ccccc2)c1N1CCC(C(=O)Nc2ccc(F)cc2Cl)CC1 | 76% (inactive)
CCc1ccccc1N(CC)C(=O)c1cc2c(s1)-c1ccccc1OC2 | -5% (active)
Cc1ccc(-c2nc(CS(=O)CC(=O)N3CCN(c4cccc(Cl)c4)CC3)c(C)o2)cc1 (stereo not drawn) | 46% (inactive)
CCOC(=O)c1[nH]c2ccccc2c1NC(=O)c1cc(OCC)c(OCC)c(OCC)c1 | 97% (inactive)
O=C(NCn1nc(-c2ccccc2)nc1-c1ccccc1)c1cccnc1 | 67% (inactive)
COc1ccc(OC)c(-c2cc(C(=O)Nc3cnn(Cc4ccc(Cl)cc4Cl)c3)no2)c1 | 64% (inactive)
CCc1ccc(NC(=O)CCCc2nc(-c3ccco3)no2)cc1 | 81% (inactive)
Cc1ccn2c(Nc3c(C)cccc3C)c(-c3ccsc3)nc2c1 | 35% (active)
CCOC(=O)c1ccc(NC(=O)Cn2nc3c4ccccc4n(Cc4cccc(F)c4)cc-3c2=O)cc1 | 82% (inactive)
COc1cc(OC)c(NC(=O)c2c3c(nc4ccccc24)C(=O)N(C2CCCCC2)C3)cc1Cl | 60% (inactive)
CC(C)(C)c1ccc(CN(Cc2ccco2)Cc2nnnn2C2CCCCC2)cc1 | 105% (inactive)
Cc1ccc(-c2cc(C(F)(F)F)n3nc(C(=O)Nc4ccc(Cl)cc4Cl)cc3n2)cc1 | 81% (inactive)
O=C(CCCn1c2ccccc2c(=O)c2ccccc21)Nc1ccc(F)cc1Cl | 51% (inactive)
Cc1cc2oc(C(=O)N(Cc3ccco3)Cc3ccccc3Cl)c(C)c2cc1C | 43% (active)
NC(=O)CN(c1ccccc1)C1SC(=O)NC1=O (stereo not drawn) | 76% (inactive)
COc1cccc(CSc2nc3n(n2)C(CC(C)C)C(C(=O)Nc2ccccc2C)=C(C)N3)c1 (stereo not drawn) | 87% (inactive)
Cc1ccc(CN(Cc2ccco2)C(=O)COc2ccc(Cl)cc2Cl)cc1 | 96% (inactive)
O=C(Cc1ccccc1)Nc1sc2c(c1C(=O)Nc1ccccc1)CCCCC2 | 50% (inactive)
O=C1CC(c2nc(-c3ccccc3)no2)CN1c1ccc2c(c1)OCCO2 (stereo not drawn) | 93% (inactive)
Cc1cc(Nc2ccccc2F)n2nc(-c3ccccc3)nc2n1 | 47% (inactive)
CCn1c(=O)c2cc(C(=O)N3CCN(c4cccc(Cl)c4)CC3)sc2c2ccccc21 | 62% (inactive)
Cc1cccc(-c2c3c(nc4ncnn24)-c2ccccc2C3=O)c1 | 74% (inactive)

SMILES | survival
Cc1ccccc1-n1c(=O)c2c3c(sc2n2cnnc12)CCCC3 | 72% (inactive)
CCNC(=O)c1c(NC(=O)Cc2coc3ccc(CC)cc23)sc2c1CCCC2 | 79% (inactive)
CCc1ccc(-n2c(=O)c3cccnc3n2CC(=O)Nc2ccccc2C(F)(F)F)cc1 | 71% (inactive)
CCOc1nc(Nc2ccc(OC)cc2)nc(N2CCOCC2)n1 | 70% (active)
Cc1ccc(N2CC(NC(=O)C3CCCC3)CC2=O)cc1C (stereo not drawn) | 103% (inactive)
COc1ccc(NC(=O)CN(C)S(=O)(=O)c2cccc3nsnc23)cc1 | 106% (inactive)
COc1ccccc1Cn1cc(C(=O)c2ccc(C)cc2)c(=O)c2cc(C)ccc21 | 112% (inactive)
COc1ccc(CNC(=O)c2cc3c(s2)-c2ccccc2OC3)cc1 | 64% (inactive)
O=S1(=O)CCC(NNC(=S)Nc2ccccc2)C1 (stereo not drawn) | 100% (inactive)
COc1ccc(OCC(=O)OC2CCN(C)CC2)cc1 | 112% (inactive)
COc1cccc(CNC(=O)Cn2c(SCC(=O)Nc3ccc(C)c(C)c3)nc3ccccc32)c1 | 87% (inactive)
CC1CCCCN1Cc1c(O)ccc2c(=O)c(-c3ccccc3Cl)c(C(F)(F)F)oc12 (stereo not drawn) | 55% (inactive)
CC(=O)Nc1nonc1-c1nnc(SCc2ccccc2)n1C | 44% (inactive)
COC(=O)Cn1c(=NC(=O)c2ccc3c(c2)OCCO3)sc2ccccc21 | 97% (inactive)
Cc1cc(C)c(C#N)c(N2CCN(c3cccc(C)c3C)CC2)n1 | 106% (inactive)
Cc1ccc(NC(=O)Cn2c(=O)nc(-c3ccccc3F)c3cc(Cl)ccc32)c(Br)c1 | 79% (inactive)
COc1cccc(C(=O)Nc2nnc(S(=O)(=O)N3CCCc4ccccc43)s2)c1 | 18% (active)
CCc1ccc2[nH]c(=O)c(CN(CCO)C(=S)NCc3ccco3)cc2c1 | 88% (inactive)
Cc1cc(C)c(C#N)c(SCc2cccnc2)n1 | 53% (inactive)
CCOC(=O)C1=C(SCC)c2cc3c(n2C1=O)CCCC3 | 83% (inactive)
COc1ccc(N2C(=O)CSC23C(=O)N(CC(=O)NCCc2ccccc2)c2ccccc23)cc1 (stereo not drawn) | 94% (inactive)
COc1ccccc1C(=O)N(c1ccc(C)cc1)S(=O)(=O)c1ccc(Cl)cc1 | 74% (inactive)
COc1ccc(/C=C/c2nc(C#N)c(N3CCCCCC3)o2)cc1OC | 45% (active)
Cc1ccc2occ(CC(=O)Nc3ccc(S(=O)(=O)N4CCCC(C)C4)cc3)c2c1 (stereo not drawn) | 58% (inactive)

SMILES | survival
Cn1c(C(=O)N2CCc3ccccc32)cc2sccc21 | 91% (inactive)
Cc1ccc(-n2ncc(C(=O)N3CCN(C4CCCCC4)CC3)c2C2CCN(C(=O)OC(C)(C)C)CC2)cc1 | 82% (inactive)
CC(C)c1ccc(NC(=O)CN2CCC(n3nnc4ccccc43)CC2)cc1 | 69% (inactive)
CC1CCc2sc3ncnc(NCCCN(C)C)c3c2C1 (stereo not drawn) | 117% (inactive)
CC(=O)Nc1ccc(NC(=O)c2cc(-c3cccs3)on2)cc1 | 78% (inactive)
COc1cccc(CN(C(=O)c2ccc(C(C)(C)C)cc2)C2CCS(=O)(=O)C2)c1 (stereo not drawn) | 70% (inactive)
CCS(=O)(=O)N1CCc2cc(C(=O)N3CCN(c4ccc(OC)cc4)CC3)ccc21 | 40% (active)
CN1CCc2nc3sc(C(=O)Nc4cccc(C#N)c4)c(N)c3cc2C1 | 54% (active)
CCOC(=O)c1c(-c2ccc(OC)cc2)oc2ccc(OCc3ccc(F)cc3F)cc12 | 38% (active)
O=C(NCc1ccccc1Cl)c1cnc2sc(N3CCOCC3)nn2c1=O | 71% (inactive)
N#CSc1ccc2nc(N)sc2c1 | 66% (inactive)
CCOC(=O)c1c(-c2ccccc2)csc1NC(=O)c1nc(SCC)ncc1Cl | 87% (inactive)
Cc1ccc(C(c2sc3nc(-c4ccco4)nn3c2O)N2CCC3(CC2)OCCO3)cc1 (stereo not drawn) | 78% (inactive)
CCOC(=O)c1ccc(NC(=O)C2=C(C)C(=O)OC23CCCCCC3)cc1 | 81% (inactive)
CCOc1ccc(CNC(=O)CCC(=O)N2Cc3ccccc3Oc3ncccc32)cc1 | 32% (active)
O=C(NCc1cccnc1)c1cn(C2CC2)c2cc(N3CCN(C(=O)c4cccc(Cl)c4)CC3)c(F)cc2c1=O | 1% (active)
Cc1cccc(NC(=O)c2ccc3c(O)c(S(=O)(=O)c4ccccc4)c(=O)[nH]c3c2)c1C | 88% (inactive)
O=C(NC1CCCC1)c1ccc(CSc2nc3ccncc3n2Cc2ccc(F)cc2)cc1 | 68% (inactive)
Cc1ccc(S(=O)(=O)N(CC(=O)Nc2ccc(Cl)cc2Cl)c2ccccc2C)cc1 | 106% (inactive)
COc1ccc(-c2cc(C(F)(F)F)nc(SCCC(=O)Nc3ccc(OC)c(OC)c3)n2)cc1 | 40% (active)
CCn1cc(S(=O)(=O)c2ccc(C)cc2)c(=O)c2cc(F)c(N3CCCCCC3)cc21 | 90% (inactive)
